# High-throughput results (PubChem BioAssay)
# Tau fibril FP – inhibitors of human tau fibril formation; 280,000 tested, 0.39% active; K18 P301L tau heparin fibrillization, Alexa594 FP, 6 h; AID 1468; Potency, µM (series often up to 57.7 µM), inactives show at the top dose activity, negative = inhibition, most hits filed as inhibitors; also: nearly all actives have a fitted effect of over 55% in size
# Target sequence (P10636 561-689 P618L limits assumed): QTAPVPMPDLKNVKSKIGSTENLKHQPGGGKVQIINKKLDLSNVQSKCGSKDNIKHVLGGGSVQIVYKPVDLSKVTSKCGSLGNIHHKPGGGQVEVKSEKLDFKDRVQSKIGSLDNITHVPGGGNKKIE
#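 Human tau K18 […] P301L fragment, 15 uM unlabeled plus 0.24 uM Alexa 594-labeled tau (final), with compound and 20 uM heparin in 100 mM sodium acetate pH 7; 6 hr at 37 C, then Alexa 594 FP read.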
# RORg inh – inhibitors of mouse ROR gamma transcriptional activity. Drosophila S2 Gal4-RORgamma UAS-luciferase reporter, 20 h. Potency, µM (doses to about 53.6 µM), without a hit: top-dose activity change, negative = inhibition, actives largely listed as inhibitors. 310,000 tested, 5.4% active. AID 2551; also: nearly all actives have a fitted effect of over 60% in size
# Target sequence (P51450 whole entry, looked up, the tested form may be a part): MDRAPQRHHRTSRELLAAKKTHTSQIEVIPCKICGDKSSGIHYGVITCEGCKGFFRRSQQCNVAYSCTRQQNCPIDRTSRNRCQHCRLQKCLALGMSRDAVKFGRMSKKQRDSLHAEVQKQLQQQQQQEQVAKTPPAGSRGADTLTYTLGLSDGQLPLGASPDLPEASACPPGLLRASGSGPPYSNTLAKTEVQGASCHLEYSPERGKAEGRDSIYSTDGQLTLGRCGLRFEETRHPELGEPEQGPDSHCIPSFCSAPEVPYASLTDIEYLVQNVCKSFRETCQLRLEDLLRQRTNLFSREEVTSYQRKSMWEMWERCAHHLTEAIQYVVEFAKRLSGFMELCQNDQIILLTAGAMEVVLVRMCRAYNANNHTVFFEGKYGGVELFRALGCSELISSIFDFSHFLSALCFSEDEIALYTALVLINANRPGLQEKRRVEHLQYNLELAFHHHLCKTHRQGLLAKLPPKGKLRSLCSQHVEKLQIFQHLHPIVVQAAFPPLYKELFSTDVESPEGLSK
#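 ROR gamma transcriptional activity was tracked as Gal4-UAS luciferase output in stably transfected Drosophila Schneider cells, with compound added 1 hr before 700 uM copper sulfate induction and a 20 hr ambient-temperature incubation.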
# Tau fluor cs – counter-screen for tau fibril formation inhibitors | 280,000 tested, 0.93% active | tau K18 P301L Alexa594 fluorescence, heparin fibrillization | Potency, µM (series often up to 57.7 µM), without a hit: top-dose activity change, negative = decrease | AID 1463; also: nearly all actives have a fitted effect of over 55% in size
#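 Human tau K18 P301L (15 uM unlabeled, 0.24 uM Alexa 594-labeled) in 100 mM sodium acetate pH 7 with 20 uM heparin, 6 hr at 37 C. ThT 30 uM added, 1 hr ambient; Alexa 594 FP and total fluorescence read at 555/632 nm.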
# Gal4-VP16 FLuc – inhibits Gal4-VP16 luciferase reporter, ROR gamma counter-screen | Drosophila S2 Gal4-VP16 UAS-luciferase, luminescence, 20 h | Potency, µM (doses to about 53.6 µM), for inactives: at the highest dose activity, negative = inhibition, actives largely listed as inhibitors | 310,000 tested, 3.5% active | AID 2546;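 also: Gal4-VP16 expression switched on by copper sulfate through the metallothionein promoter; nearly all actives have a fitted effect of over 50% in size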
# Tau ThT inhib – inhibitors of human tau fibril formation, thioflavin T binding; Potency, µM (highest dose often 57.4 µM), without a hit: top-dose activity, negative = inhibition, hits mostly inhibitors; P10636; AID 1460; 270,000 tested, 2.1% active; recombinant tau K18 P301L, heparin-induced fibrillization, ThT fluorescence; also: nearly all actives have a fitted effect of over 55% in size
#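 ThT emission at 510 nm, taken 1 hr after adding 30 uM dye, quantifies aggregates formed when 20 uM heparin acts on human tau K18 P301L for 6 hr at 37 C.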
# Starred values were filed as active, the others as inactive; ? = inconclusive; · = not tested or not shown; [ ] = another dose, or the depositor's remark. Only some compounds are listed: those with a hit (about 7.3% of all), similar ones and a draw of the others. Calls follow the shape of the dose curve; as a rule, active = well fitted curve in the direction sought with a large enough effect; inconclusive = small, poorly fitted or top-dose-only effect, or another doubt; inactive = no such curve, though single readings can be large; an effect the other way counts as inactive or inconclusive. % is scaled to controls: 0 for no effect and ±100 for the full control effect; potency is read from the fitted curve at half-maximal effect.
SMILES,Tau fibril FP,RORg inh,Tau fluor cs,Gal4-VP16 FLuc,Tau ThT inhib
Fc1ccccc1NC(=S)Nc1cccc2cnccc12,?,0%,-16%,-4%,?
CCOC(=O)c1c(C)[nH]c(C)c1S(=O)(=O)NCC(=O)Nc1ccc(C)cc1C,-4%,·,-5%,·,4%
CCc1ccc(N(CC(=O)NC(C)C)C(=O)CCC(=O)Nc2nccs2)cc1,·,15%,·,3%,·
CCOc1ccc(-c2nnc(NC(=O)c3ccc(OCC(C)C)c(OC)c3)o2)cc1,-1%,0.028µM*,-12%,0.025µM*,?
COCCn1c(C)cc(C(=O)Cn2nc(C(=O)O)c3ccccc3c2=O)c1C,3%,5.6µM*,-1%,?,-1%
CC1=C(C(=O)OC2CCCC2)C(c2c(Cl)cccc2Cl)CC(=O)N1 (configuration not stated),1%,·,-16%,·,-15%
CS(=O)(=O)Nc1cccc(-c2ccc3ncnc(NCc4cccs4)c3c2)c1,·,?,·,5%,·
COCCCNC(=O)CN1C(=O)c2cccnc2Sc2ccccc21,8%,·,15%,·,4%
O=C1c2ccccc2C(=O)N1Cc1ccc2c(c1)OCO2,1%,3%,-3%,8%,8%
COc1ccc(OC)c2c1sc(=NC(=O)C(C)C)n2C,-4%,0%,-27%,20µM*,?
O=[N+]([O-])c1cc(C2Nc3cccc4cccc(c34)N2)ccc1Cl,?,-8%[10 µM],18µM*[quencher],-6%,18µM*
CCCCCCCCCCCC,·,-9%,·,-4%,·
O=C1/C(=C/c2ccccc2Cl)SC(=S)N1CCCC(=O)N(CCO)c1ccccc1,·,2.2µM*,·,?,·
Cc1nc2sc(C(=O)N(C)Cc3ccccc3)c(NC(=O)c3ccccc3)c2c(C)c1Cl,-6%,·,-7%,·,-5%
N#Cc1c(N)sc(=S)c2c1CCCCC2,?,-15%,?,-4%[0.365 µM],13µM*
O=C(Oc1cccccc1=O)c1ccccc1,4%,10µM*,-8%,?,?
C=CCn1c(SCc2ccccc2C#N)nnc1-c1cc(Br)ccc1O,3%,18µM*,-19%,25µM*,-16%
CCN(CC)Cc1nc2c(c(=O)[nH]1)C1(CCCC1)Cc1ccccc1-2,5%,2.8µM*,-1%,11µM*,-12%
COc1ccc(C(=O)/C(C#N)=N/Nc2cccc([N+](=O)[O-])c2)cc1,5%,?,?,-3%[10 µM],7.9µM*
CCCCSCCCNC(=O)c1c[nH]c2ccc(S(=O)(=O)Nc3cccc(OC)c3)cc2c1=O,2µM*,·,?,·,5%
CN1CCN(C(=O)c2cc(COc3c(F)cccc3F)on2)CC1c1ccccc1 (configuration not stated),22%,7.1µM*,18%,7.1µM*,-14%
CCOC(=O)c1c(-c2ccccc2)oc2ccc(OCc3cccc(Br)c3)cc12,-8%,·,-3%,·,-3%
COCCNC(=O)C(c1ccc(C)cc1)N(C(=O)CCC(=O)Nc1ccccn1)c1ccc(C)cc1 (configuration not stated),·,3%,·,-4%,·
Oc1ccccc1N=Nc1nc(-c2ccccc2)c(-c2ccccc2)[nH]1,-5%,4µM*,11µM*[quencher],4µM*,4.5µM*
Cc1cc(C(=O)Nc2ccc3ccccc3c2)c(C)o1,·,8.9µM*,·,?,·
SMILES,Tau fibril FP,RORg inh,Tau fluor cs,Gal4-VP16 FLuc,Tau ThT inhib
Oc1cccc(/C=N\Nc2nncc(-c3ccccc3)n2)c1,8%,-6%,21%,?,17%
COc1ccc(/C=N/NC(=O)c2[nH]c3ccc(Br)cc3c2-c2ccccc2)cc1,?,10µM*,?,11µM*,-4%
Nc1nonc1C(=O)NCCNCc1ccccc1OCc1ccccc1F,2%,?,-3%,?,-4%
COC(=O)N1[C@H]2CC[C@@]3(C)C=C(C)O[C@]1(C)C3c1ccccc12,-1%,17%,-8%,-3%,-4%
CC(=O)Nc1cccc(/C(C)=N/NC(=O)c2ccc(O)cc2)c1,-3%,11µM*,-3%,?,-2%
COc1ccccc1NC(=O)CSC1CC(=O)N(c2ccc3c(c2)OCO3)C1=O (configuration not stated),-2%,5.6µM*,-14%,5µM*,?
Cc1nn(CC(=O)N2CCN(c3ccccc3)CC2)c(=O)c2cc3cc(F)ccc3n12,0%,·,-10%,·,2%
CC(=O)Nc1nnc(SCC(=O)N2CCCc3ccccc32)s1,3%,10%,-3%,-12%,-5%
Cc1noc(C)c1-c1ccc2ncnc(NC(C)c3ccccc3)c2c1 (configuration not stated),·,-81%,·,-11%,·
CC1=NN(c2nc(-c3ccc(C)cc3)cs2)C(=O)C1N=Nc1ccccc1O (configuration not stated),11%,3%,?,3%,2µM*
CCC(C)NC(=S)Nc1ccc2nc(N3CCN(CC)CC3)cc(C)c2c1 (configuration not stated),-1%,?,-23%,18%,?
COc1ccc(CNC(=O)c2cc3ccccc3oc2=O)cc1,·,10%,·,-2%,·
COc1ccc(NC(=O)c2cccc(S(=O)(=O)N3CCCCCC3)c2)cc1,·,?,·,1%,·
Cc1cc(=O)oc2cc(OCC(=O)c3ccccc3)ccc12,·,2%,·,-16%,·
Cn1ncc2c(NNC(=O)Cc3ccccc3)ncnc21,5%,16%,12%,-7%,1%
COc1ccc(NC(=S)Nc2cnc3ccccc3c2)c(OC)c1,7%,11µM*,-19%,-8%,-6%
O=C(NC1(C(F)(F)F)N=C(c2ccccc2)N(C2CCCCC2)C1=O)c1ccc(F)cc1 (configuration not stated),-4%,·,-18%,·,-11%
CC12CC3CC(C)(C1)CC(C(=O)Nc1nn[nH]n1)(C3)C2,-6%,7%,1%,3%,3%
Cc1cccc(CNC(=O)C2CCN(c3nc4ccc(Cl)cc4[nH]3)CC2)c1,?,·,-30%,·,?
CCCn1c(=N)c(C(=O)NC(C)c2ccccc2)cc2c(=O)n3ccccc3nc21 (configuration not stated),1%,·,-3%,·,0%
CCOc1ccccc1NC(=O)Nc1cc2c(cc1N1CCCCC1)n(CC)c(=O)n2CC,1%,·,-26%,·,?
CC1(C)CC(=O)C(=CN2CCOCC2)C(=O)C1,?,22%,-24%,12%,16µM*
O=C(O)c1cc(N/N=C/c2ccc(N3CCOCC3)cc2)ccc1Cl,12%,7.1µM*,-4%,?,?
O=C1c2ccccc2-c2onc3ccc(NCCCn4ccnc4)c1c23,20µM*,13µM*,?,-23%,11µM*
